# PubChem BioAssay AID652067 (The Scripps Research Institute Molecular Screening Center, 2013)
# About 5,400 (1.5%) of roughly 370,000 compounds were called active.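 The calls were made as follows: active = activation above the mean of all tested compounds plus 3 SD (cut at about 5.5% in these data); inactive = the rest.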 Shown is part of a subset that was picked to be rich in actives.
# System: DAF-12 nuclear receptor (Haemonchus contortus)
# Experiment: hcDAF-12 driven luciferase reporter activation – cell-based, luminescence, HEK293, lit1-tk-luc reporter, primary screen (AID 652067);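 also: 100% = response to 3 µM Δ7-dafachronic acid high control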
# Details: HEK293 hcDAF-12 lit1-tk-luc reporter, at 6.8 µM, stronger effect = higher value, 0% DMSO, 100% Δ7-dafachronic acid
row,Compound,activation
1,CCCOC(=O)Cc1c(O)c2ccccc2[nH]c1=O,0.81% (inactive)
2,CC1=NCCN1S(=O)(=O)c1ccc(Br)c(C)c1,-1.01% (inactive)
3,CCc1nc(N2CCN(C(C)=O)CC2)c2c3c(sc2n1)CCCC3,0.85% (inactive)
4,C=CCn1c(CCNC(=O)c2cccs2)n[nH]c1=S,1.16% (inactive)
5,O=C(Nc1ccccc1F)c1ccc(S(=O)(=O)N2CCCCCC2)cc1,-0.38% (inactive)
6,COc1cc(OC)cc(-c2nc(=S)n3ccsc3n2)c1,1.3% (inactive)
7,O=C(NCc1ccccc1)[C@H]1CCCN1C(=O)[C@@H]1CCCN1C(=O)c1ccc(Cl)cc1Cl,-1.62% (inactive)
8,COc1ccc(OC)c(NC(=O)c2cccc(S(=O)(=O)N3CCN(C(C)=O)CC3)c2)c1,0.25% (inactive)
9,CN(CCO)c1cccc2c1S(=O)(=O)N(Cc1cn(Cc3ccc(C(F)(F)F)cc3)nn1)Cc1ccccc1O2,1.99% (inactive)
10,CC(=O)/C(=N\Nc1ccc(Cl)cc1Cl)Sc1cccc2cccnc12,-1.47% (inactive)
11,CCOc1ccc(N(CC(=O)Nc2c(C)n(C)n(-c3ccccc3)c2=O)S(=O)(=O)c2ccc(Cl)s2)cc1,-1% (inactive)
12,CCCCc1nc2ccccc2c(NC(=O)CN2CCN(C)CC2)c1CCC,0.46% (inactive)
13,O=c1[nH]c(-c2ccccc2)cn1C1CCN(Cc2ccc(-c3nc4ccc(F)cc4nc3-c3ccccc3)cc2)CC1,0.07% (inactive)
14,CCS(=O)(=O)N1Cc2ccccc2CC1C(=O)Nc1nc2ccc(F)cc2s1 (centres undefined),7.31% (active)
15,Nc1ccc2nn(-c3ccc(Cl)cc3)nc2c1,12.2% (active)
16,O=C(Nc1ccc2nc3n(c(=O)c2c1)CCCC3)c1ccc(Cl)nc1,-2.27% (inactive)
17,c1ccc2sc(NN=C3CCCC3)nc2c1,9.02% (active)
18,Cc1ccc(-n2c(SCC(=O)Nc3ccc(S(=O)(=O)Nc4nccs4)cc3)nnc2-c2ccncc2)cc1,-0.82% (inactive)
19,COc1ccc2c(c1)N(C)/C(=C1/SC(=S)N(NC(C)=O)C1=O)S2,-1.24% (inactive)
20,CS(=O)(=O)Nc1ccccc1C(=O)OCC(=O)NC1CC1,0.83% (inactive)
21,Cn1c(=O)cc(SCC(=O)N2CCCC2)c2cc(Cl)ccc21,0.28% (inactive)
22,COc1ccc(-c2ccc3c(n2)CCCN3S(=O)(=O)c2ccc(C)cc2)cc1,-0.08% (inactive)
23,O=C(C(=O)N1CCC(CNS(=O)(=O)Cc2ccccc2)CC1)c1cc2ccccc2o1,-0.72% (inactive)
24,O=S(=O)(NC(=S)Nc1ccccc1)c1ccc(F)cc1,2.29% (inactive)
